Source: PubChem BioAssay
This is a sample that favours compounds with a hit; in the whole collection about 3.5% have one here.
TEAD-YAP block: TEAD-YAP interaction inhibition | 1.4% of 640,000 active | inhibition, % at 9.12 µM | HEK-TIYL cells, TEAD-Gal4/YAP UAS-luciferase luminescence; in the data active means inhibition above about 32%;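 further: 0% = median of test compound wells and 100% = reference inhibitor wells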
GPR151 activ: human GPR151 activation | activation, % at 11.2 µM | PathHunter beta-arrestin GPR151 cells, luminescence | Q8TDV0 | 1% of 650,000 active; in the data active means activation above about 4.9%;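 further: 0% = median of compound wells and 100% = cells with positive control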
MITF inh: human MITF inhibition, primary screen; inhibition, % at 2.6 µM; AlphaScreen MITF homodimerization, bead proximity signal; 0.91% of 650,000 active; O75030; in the data active means inhibition above about 50%;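 further: 0% = vehicle wells with protein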
Target sequence (O75030 whole entry, looked up): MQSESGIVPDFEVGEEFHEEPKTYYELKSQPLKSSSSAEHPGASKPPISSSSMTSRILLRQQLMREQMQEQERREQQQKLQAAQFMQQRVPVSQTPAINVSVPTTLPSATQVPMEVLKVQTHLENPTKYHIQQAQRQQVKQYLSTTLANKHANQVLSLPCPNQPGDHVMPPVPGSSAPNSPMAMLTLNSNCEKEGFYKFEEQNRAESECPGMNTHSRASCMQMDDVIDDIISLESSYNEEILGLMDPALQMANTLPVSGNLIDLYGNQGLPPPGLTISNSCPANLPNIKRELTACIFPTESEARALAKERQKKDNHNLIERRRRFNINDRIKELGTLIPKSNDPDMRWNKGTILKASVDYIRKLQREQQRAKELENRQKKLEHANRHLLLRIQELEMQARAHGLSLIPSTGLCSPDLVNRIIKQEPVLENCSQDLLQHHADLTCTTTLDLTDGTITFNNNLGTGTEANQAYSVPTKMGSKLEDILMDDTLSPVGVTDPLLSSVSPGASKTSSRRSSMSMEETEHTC
FBW7 act: human FBW7 E3 ligase activation, primary screen; Q969H0; AlphaScreen FBW7–phospho-cyclin E peptide binding, activator screen; normalized activity (activation), % at 26.1 µM; 0.13% of 650,000 active; in the data active means normalized activity above about 1.9%;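 further: purified mutant Fbw7 with reduced substrate affinity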
GPR151 confirm: confirmation of human GPR151 activators; 6,700 tested, under 10 active; shares compounds with GPR151 activ; GPR151 PathHunter beta-arrestin cells, luminescence, 90 min; % of EA-reagent control over plate median; activation, % at 11.2 µM;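 active means mean percent activation across replicates above the confirmation screen cutoff of 4.91%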
GPR119 counter: counter-screen for GPR151 activators: effect on human GPR119. shares compounds with GPR151 activ. GPR119 PathHunter beta-arrestin cells, luminescence, 90 min; 0 = compound-well median, 100 = enzyme-acceptor control. activation, % at 11.2 µM. 0.3% of 6,700 active. AID 1508611;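 active means mean percent activation in the counterscreen above 29.09%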;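 further: counterscreen on off-target GPR119 to flag nonselective hits from the GPR151 activator screen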
Numbers without * were called inactive; x = no result shown; ! = a repeat was not active.

SMILES | TEAD-YAP block | GPR151 activ | MITF inh | FBW7 act | GPR151 confirm | GPR119 counter
CC(=O)Nc1ccc(NC(=O)COc2ccc(Cl)cc2Br)cc1 | -22 | 5.1* | 7 | 0 | 0 | 15
COC(=O)c1c(C)oc2c1cc(NS(=O)(=O)c1ccc(Br)cc1)c1ccccc12 | 4 | 0 | 6 | 0 | x | x
CCOC(=O)CSCC(=O)N1N=C(c2cccs2)CC1c1cccc(OC)c1OC (stereo not drawn) | 5 | 6.6* | 3 | 0 | 0 | 8
CC(C)[C@@H](Cn1nc(-c2ccc(F)c(F)c2)ccc1=O)NC(=O)c1ccc(=O)[nH]n1 | 0 | 9.0* | 6 | 0 | 0 | 5
COc1ccc(C2C(C(C)=O)=C(C)N=c3s/c(=C/c4ccc(OCc5cccc6ccccc56)cc4)c(=O)n32)cc1 (stereo not drawn) | 5 | 1 | 3 | 0 | x | x
O=C1ON=C(c2ccccc2)/C1=C\c1ccccc1OCc1ccccc1 | -15 | 1 | 48 | 0 | x | x
CCOc1ccccc1/C=C1\N=C(c2cccc(C)c2)OC1=O | -11 | 9.7* | 1 | 0 | -1 | 0
CCOC(=O)c1c(-c2ccccc2)oc2ccc(OCc3ccc(C(=O)OC)cc3)cc12 | -2 | 12* | -3 | 0 | 0 | 18
COC(=O)c1ccc2nc(-c3ccc(F)cc3)c(Br)n2c1 | -9 | 0 | 6 | 0 | x | x
CC(C)N(C(=O)Cn1cc(SCC(=O)NCC2CCCO2)c2ccccc21)C(C)C (stereo not drawn) | 2 | 12* | -1 | 0 | 0 | -2
Cn1nnnc1SCC(=O)Nc1ccc2nc(SCc3cccc4ccccc34)sc2c1 | 1 | -1 | 1 | 0 | x | x
FC1(F)C(F)(F)C(F)(F)C2(F)C(F)(F)C(F)(F)C(F)(F)C(F)(F)C2(F)C1(F)F (stereo not drawn) | 3 | 5.1* | 1 | 0 | 0 | -6
COC(=O)/C(=C(/F)SC1CC(C(C)(C)C)CCC1=O)C(F)(F)F (stereo not drawn) | 8 | 0 | 14 | 0 | x | x
COc1ccc(C2c3[nH]c4ccccc4c3CCN2C(=O)CNC(C)=O)c(C)c1C (stereo not drawn) | 4 | -1 | -7 | 0 | x | x
COc1cccc(CC(C2CCN(C(=O)c3ncc(C)[nH]3)CC2)N(C)Cc2ccncc2)c1 (stereo not drawn) | 3 | 0 | 8 | 0 | x | x
C/C(=C\c1ccccc1)C(=O)NCCc1ccccc1 | -13 | 15* | -5 | 0 | 1 | -7
OCC1(Cc2cccc(Cl)c2)CCCN(Cc2cccnc2)C1 (stereo not drawn) | 11 | 3 | -4 | 0 | x | x
Cc1ccc(C(=O)N2CCN(Cc3ccc4c(c3)OCO4)CC2)o1 | 2 | 10* | 5 | 0 | 0 | -12
CC1=C(C(=O)Nc2ccccc2C)C(c2ccc(Br)cc2)NC(=S)N1 (stereo not drawn) | 0 | -1 | -5 | 0 | x | x
Nc1ncc(-c2ccncc2)nc1NCc1ccccc1 | 7 | 2 | -2 | 0 | x | x
Nc1sc(-c2ccccc2)cc1C(=O)N/N=C/c1cccs1 | 5 | 8.4* | -6 | 0 | -1 | -5
Cc1nnc(SCc2ccc(Cl)cc2)nc1C | -22 | 5.2* | 7 | 0 | 0 | -5
O=C(O)CC1(CC(=O)NCc2ccc3c(c2)OCO3)CCCCC1 | -13 | -2 | -6 | 0 | x | x
COc1ccccc1NS(=O)(=O)c1ccc2nc(CCl)[nH]c2c1 | 3 | 7.0* | -10 | 0 | 0 | -3
O=C(NCc1ccc2c(c1)OCO2)C(=O)Nc1ccccc1 | -22 | -1 | 16 | 0 | x | x
SMILES | TEAD-YAP block | GPR151 activ | MITF inh | FBW7 act | GPR151 confirm | GPR119 counter
O=C(Nc1nnc(C2CCCCC2)s1)C1CC1 | 1 | 1 | 7 | 0 | x | x
CN(C)c1ccc(/C=N/NC(=O)c2ccn(C)n2)cc1 | -13 | -4 | 13 | 0 | x | x
O=c1nc2s/c(=C\c3ccc(-c4ccc(F)cc4F)o3)c(=O)n2c2sc3c(c12)CCCC3 | -3 | 5.0* | 9 | 0 | 0 | -2
CN(Cc1ccncn1)C(=O)CC1C(=O)NCCN1Cc1ccccc1C(F)(F)F (stereo not drawn) | -9 | -1 | 8 | 0 | x | x
COCCCNCCOCCOc1ccc(Cl)cc1C(C)(C)C | -1 | -1 | 5 | 0 | x | x
O=C(CO/N=C/c1cccs1)N1CCN(c2ccccc2)CC1 | 8 | -1 | 5 | 0 | x | x
O=C(CSS(=O)(=O)O)Nc1ncc([N+](=O)[O-])s1 | 7 | 0 | 9 | 0 | x | x
O=C(N/N=C/c1cc(Cl)cc([N+](=O)[O-])c1O)c1ccccc1O | -1 | 5.1* | 7 | -1 | -1 | 4
O=C(Cn1cncn1)c1ccc(Cl)cc1 | -4 | 7.8* | 0 | 0 | -1 | -2
O=C(COc1ccc(F)cc1)Nc1cccc(C(=O)O)c1 | -10 | 6.5* | 6 | 0 | 1 | 18
O=Cc1cccc(-c2ccc(NCCN3CCOCC3)nc2)c1 | -58 | 5.2* | 14 | -1 | 0 | -1
CCOC(=O)c1cnc(SCc2nc(N)nc(Nc3ccccc3)n2)nc1N | 13 | 3 | 0 | 0 | x | x
Cc1nn(C(=O)Cn2ccc([N+](=O)[O-])n2)c(C)c1I | 5 | 5.3* | 3 | 1 | 0 | 1
CCOC(=O)c1ccc(NC(=O)CC2COc3ccccc3O2)cc1 (stereo not drawn) | 8 | 5.8* | 6 | 0 | 1 | 1
O=C(c1cccc([N+](=O)[O-])c1)N1CCCc2ccccc21 | -4 | 5.0* | -1 | 0 | 1 | -1
CC(=O)c1ccc(OCC(O)COc2ccc(C(C)=O)cc2)cc1 | 0 | 3 | -3 | 0 | x | x
O=S(=O)(NCC(c1ccco1)S(=O)(=O)c1ccc(F)cc1)c1cccs1 (stereo not drawn) | 3 | 11* | -5 | 0 | 0 | -4
CCCCC[C@H](O)/C=C/C1=C(CCCCCCC(=O)O)C(=O)CC1 | -11 | 5.6*! | 3 | 0 | 1 | -4
CCCN(CCC)C(=O)c1sc2nc(C)nc(N3CCCCC3)c2c1C | -3 | 5.5* | -2 | 0 | 1 | -2
CN1CCCN(C(=O)C2CC23CCN(Cc2cccc(C(F)(F)F)c2)CC3)CC1 (stereo not drawn) | 4 | 2 | -12 | 0 | x | x
COc1cccc(C(=O)N=c2sc3cc(F)ccc3n2C)c1OC | 67* | 6.6* | -19 | 0 | 0 | 10
O=C(Nc1ccc2[nH]ncc2c1)[C@H]1CCN(C(=O)[C@@H](O)CSc2ccc(Br)cc2)C1 | -4 | 5.7* | 1 | 0 | -1 | 10
Cc1ccc(S(=O)(=O)N(CC(N)=O)c2cccc([N+](=O)[O-])c2)cc1 | -7 | 8.4* | -1 | 0 | 1 | -1
